Of roughly 8,800 targets only a part is listed; those with a hit were picked by preference. About 0.5% of all pairs of compound and target were hits.

Sequence of UniProt Q9BTE3 (Q9BTE3 whole entry, looked up): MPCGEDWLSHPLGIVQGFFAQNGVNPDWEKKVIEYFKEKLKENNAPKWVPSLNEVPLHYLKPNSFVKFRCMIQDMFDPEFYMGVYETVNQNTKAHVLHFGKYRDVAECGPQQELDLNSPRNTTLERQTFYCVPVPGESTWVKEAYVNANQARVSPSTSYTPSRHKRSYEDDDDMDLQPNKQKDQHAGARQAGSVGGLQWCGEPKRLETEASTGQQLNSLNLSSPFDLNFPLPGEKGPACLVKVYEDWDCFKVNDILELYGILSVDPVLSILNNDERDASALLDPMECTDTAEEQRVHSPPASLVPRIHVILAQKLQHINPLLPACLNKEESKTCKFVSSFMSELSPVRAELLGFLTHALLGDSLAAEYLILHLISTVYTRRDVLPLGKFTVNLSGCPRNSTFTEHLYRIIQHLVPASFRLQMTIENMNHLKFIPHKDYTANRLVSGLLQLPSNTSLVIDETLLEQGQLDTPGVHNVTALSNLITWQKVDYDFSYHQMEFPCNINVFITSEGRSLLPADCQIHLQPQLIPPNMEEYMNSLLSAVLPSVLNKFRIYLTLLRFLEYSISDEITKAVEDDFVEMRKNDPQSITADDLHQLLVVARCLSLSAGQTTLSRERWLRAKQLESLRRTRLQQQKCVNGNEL
Sequence of UniProt O15243 (O15243 whole entry, looked up): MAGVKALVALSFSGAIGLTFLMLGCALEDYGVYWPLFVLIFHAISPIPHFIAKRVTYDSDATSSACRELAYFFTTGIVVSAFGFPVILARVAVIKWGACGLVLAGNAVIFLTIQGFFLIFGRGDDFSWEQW
Sequence of UniProt Q6ZRQ5 (Q6ZRQ5 whole entry, looked up): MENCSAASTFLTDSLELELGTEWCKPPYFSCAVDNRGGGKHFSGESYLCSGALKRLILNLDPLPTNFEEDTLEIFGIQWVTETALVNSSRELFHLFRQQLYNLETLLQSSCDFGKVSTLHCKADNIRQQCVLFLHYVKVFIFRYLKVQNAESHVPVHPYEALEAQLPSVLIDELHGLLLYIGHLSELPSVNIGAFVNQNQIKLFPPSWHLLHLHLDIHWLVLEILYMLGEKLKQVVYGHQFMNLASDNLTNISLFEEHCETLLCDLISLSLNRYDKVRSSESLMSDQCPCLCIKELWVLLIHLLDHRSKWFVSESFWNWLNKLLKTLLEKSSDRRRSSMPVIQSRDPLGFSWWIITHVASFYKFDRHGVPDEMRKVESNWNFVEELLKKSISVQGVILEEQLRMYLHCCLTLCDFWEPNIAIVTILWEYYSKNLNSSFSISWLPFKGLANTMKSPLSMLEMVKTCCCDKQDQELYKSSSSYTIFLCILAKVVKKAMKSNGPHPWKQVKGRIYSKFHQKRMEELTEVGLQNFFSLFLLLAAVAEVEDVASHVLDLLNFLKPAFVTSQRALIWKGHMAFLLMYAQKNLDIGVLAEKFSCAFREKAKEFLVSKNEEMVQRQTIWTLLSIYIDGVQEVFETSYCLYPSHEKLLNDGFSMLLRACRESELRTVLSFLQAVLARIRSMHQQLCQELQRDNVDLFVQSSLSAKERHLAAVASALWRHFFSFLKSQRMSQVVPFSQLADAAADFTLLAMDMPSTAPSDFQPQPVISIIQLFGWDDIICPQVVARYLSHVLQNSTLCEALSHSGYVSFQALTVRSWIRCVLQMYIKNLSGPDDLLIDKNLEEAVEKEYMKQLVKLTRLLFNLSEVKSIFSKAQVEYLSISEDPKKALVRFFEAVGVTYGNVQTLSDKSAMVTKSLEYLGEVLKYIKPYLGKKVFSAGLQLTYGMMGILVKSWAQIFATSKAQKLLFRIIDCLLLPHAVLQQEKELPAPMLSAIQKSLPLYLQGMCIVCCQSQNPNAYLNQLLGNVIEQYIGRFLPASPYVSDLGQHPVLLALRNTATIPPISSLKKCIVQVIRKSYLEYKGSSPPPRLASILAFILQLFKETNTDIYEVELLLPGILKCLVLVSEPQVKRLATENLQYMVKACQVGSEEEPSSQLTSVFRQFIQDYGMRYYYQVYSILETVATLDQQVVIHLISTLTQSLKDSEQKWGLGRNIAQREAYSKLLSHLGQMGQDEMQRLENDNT
Sequence of UniProt Q53G59 (Q53G59 whole entry, looked up): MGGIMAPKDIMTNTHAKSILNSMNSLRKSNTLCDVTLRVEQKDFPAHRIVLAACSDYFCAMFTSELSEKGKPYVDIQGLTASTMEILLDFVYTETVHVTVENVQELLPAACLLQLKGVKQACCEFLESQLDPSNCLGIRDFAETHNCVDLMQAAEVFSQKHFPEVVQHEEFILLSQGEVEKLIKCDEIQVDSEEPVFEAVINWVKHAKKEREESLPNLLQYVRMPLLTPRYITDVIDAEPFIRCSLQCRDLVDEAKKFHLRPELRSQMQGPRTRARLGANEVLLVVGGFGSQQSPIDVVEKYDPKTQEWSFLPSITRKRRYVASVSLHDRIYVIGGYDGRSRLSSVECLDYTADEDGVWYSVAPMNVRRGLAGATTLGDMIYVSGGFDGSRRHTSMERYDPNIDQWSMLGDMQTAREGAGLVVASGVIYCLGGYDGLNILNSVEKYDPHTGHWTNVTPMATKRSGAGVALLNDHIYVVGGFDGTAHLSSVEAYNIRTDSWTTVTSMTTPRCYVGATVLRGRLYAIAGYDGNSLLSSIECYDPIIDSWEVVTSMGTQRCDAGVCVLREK
Sequence of UniProt P08473 (P08473 whole entry, looked up): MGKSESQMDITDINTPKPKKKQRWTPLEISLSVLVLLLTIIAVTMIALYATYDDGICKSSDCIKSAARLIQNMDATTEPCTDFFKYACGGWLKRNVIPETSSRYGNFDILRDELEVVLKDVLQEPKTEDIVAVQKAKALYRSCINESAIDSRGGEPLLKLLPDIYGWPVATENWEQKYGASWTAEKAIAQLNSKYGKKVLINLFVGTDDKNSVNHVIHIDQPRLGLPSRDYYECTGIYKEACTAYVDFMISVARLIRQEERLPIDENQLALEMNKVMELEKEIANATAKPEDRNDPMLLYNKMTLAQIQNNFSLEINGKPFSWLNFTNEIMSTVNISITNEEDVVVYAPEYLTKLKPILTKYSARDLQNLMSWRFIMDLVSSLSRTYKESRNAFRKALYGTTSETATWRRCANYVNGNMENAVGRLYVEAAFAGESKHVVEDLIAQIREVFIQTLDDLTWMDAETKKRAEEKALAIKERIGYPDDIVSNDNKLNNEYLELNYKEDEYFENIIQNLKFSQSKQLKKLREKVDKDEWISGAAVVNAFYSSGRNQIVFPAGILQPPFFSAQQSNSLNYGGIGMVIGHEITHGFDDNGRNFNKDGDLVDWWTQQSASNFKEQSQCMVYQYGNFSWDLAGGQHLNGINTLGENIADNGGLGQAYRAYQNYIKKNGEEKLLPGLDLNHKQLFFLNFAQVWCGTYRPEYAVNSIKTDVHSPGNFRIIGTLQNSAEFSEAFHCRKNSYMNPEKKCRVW
Sequence of UniProt Q8WXB1 (Q8WXB1 whole entry, looked up): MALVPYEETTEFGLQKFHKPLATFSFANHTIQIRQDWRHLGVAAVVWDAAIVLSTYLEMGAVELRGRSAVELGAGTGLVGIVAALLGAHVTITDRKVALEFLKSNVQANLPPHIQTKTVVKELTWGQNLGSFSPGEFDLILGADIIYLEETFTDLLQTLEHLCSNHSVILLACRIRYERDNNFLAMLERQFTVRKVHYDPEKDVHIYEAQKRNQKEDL
Sequence of UniProt O95819 (O95819 whole entry, looked up): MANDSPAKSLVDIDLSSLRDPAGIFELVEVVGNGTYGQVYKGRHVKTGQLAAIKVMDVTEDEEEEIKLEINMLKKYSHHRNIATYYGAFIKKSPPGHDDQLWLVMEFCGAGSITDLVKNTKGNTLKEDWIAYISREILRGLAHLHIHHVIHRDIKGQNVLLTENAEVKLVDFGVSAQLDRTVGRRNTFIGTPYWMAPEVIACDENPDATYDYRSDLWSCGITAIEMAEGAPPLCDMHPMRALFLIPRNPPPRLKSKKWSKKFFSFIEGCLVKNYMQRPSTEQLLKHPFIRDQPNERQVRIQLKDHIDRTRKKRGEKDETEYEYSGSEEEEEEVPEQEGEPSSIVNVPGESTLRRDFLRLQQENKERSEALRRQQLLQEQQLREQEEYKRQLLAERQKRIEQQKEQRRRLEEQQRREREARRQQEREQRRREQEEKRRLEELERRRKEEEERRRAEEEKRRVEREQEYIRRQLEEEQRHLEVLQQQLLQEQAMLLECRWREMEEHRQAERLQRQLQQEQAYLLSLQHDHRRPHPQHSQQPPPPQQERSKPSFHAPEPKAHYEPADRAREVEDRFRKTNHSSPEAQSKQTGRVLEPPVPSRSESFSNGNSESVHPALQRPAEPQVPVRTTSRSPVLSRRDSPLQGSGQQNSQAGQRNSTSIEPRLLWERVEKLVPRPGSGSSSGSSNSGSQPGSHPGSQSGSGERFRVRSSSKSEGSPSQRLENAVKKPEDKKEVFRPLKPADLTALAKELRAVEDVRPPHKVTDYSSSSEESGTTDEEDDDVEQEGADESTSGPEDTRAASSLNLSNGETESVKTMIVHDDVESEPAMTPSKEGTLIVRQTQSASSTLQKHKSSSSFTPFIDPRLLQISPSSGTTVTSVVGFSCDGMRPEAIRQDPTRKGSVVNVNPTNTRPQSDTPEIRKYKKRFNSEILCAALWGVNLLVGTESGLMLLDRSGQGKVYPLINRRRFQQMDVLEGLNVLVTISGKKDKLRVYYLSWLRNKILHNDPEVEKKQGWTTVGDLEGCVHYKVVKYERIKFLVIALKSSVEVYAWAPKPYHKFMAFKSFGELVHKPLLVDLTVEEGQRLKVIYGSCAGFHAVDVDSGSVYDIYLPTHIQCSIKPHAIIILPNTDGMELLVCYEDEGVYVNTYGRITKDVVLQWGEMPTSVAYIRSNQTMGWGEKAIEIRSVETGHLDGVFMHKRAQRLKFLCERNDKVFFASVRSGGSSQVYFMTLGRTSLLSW
Sequence of UniProt P01116 (P01116 whole entry, looked up): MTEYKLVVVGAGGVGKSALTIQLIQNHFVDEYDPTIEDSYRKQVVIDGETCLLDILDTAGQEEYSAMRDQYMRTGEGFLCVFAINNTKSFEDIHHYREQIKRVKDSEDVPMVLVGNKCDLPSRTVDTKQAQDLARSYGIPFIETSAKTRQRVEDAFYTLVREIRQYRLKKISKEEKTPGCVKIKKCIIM

Compound in one assay: CS(=O)(=O)CCNCc1ccc(-c2ccc3ncnc(Nc4ccc(OCc5cccc(F)c5)c(Cl)c4)c3c2)o1 [lapatinib]
The experiment in a line: log2 fold change, soluble protein after heating vs DMSO (PISA); higher = thermal stabilisation; K562 lysate, 10 uM; active = over 0.2 and 3.5 SD of the protein, either way, in both replicates (recomputed). An outline of the steps: (§1)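 Values give the log-two fold change in thermal stability against solvent controls, from duplicates. Crude K562 extract at 1 mg/mL protein, made by dounce homogenisation in PBS pH 7.4 with 1 mM MgCl2, was treated with 10 μM compound for 30 min. After 3 min heating across 48°C-58°C, aliquots were pooled, adjusted to 0.5% NP-40 at 4°C and centrifuged at 21,000xg for 90 min. The supernatant was measured by TMTpro 16plex LC-MS/MS with channel sums equalised.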
Take LGALS3BP (UniProt Q08380): the log2 fold change is -0.239 (inactive).

For the target MRPL22 (UniProt Q9NWU5), the log2 fold change is -0.023 (inactive).

LEPROT (UniProt O15243): the log2 fold change was -0.058 (inactive).

KRIT1 (UniProt O00522): the log2 fold change was -0.115 (inactive).

As for LRP1 (UniProt Q07954), the log2 fold change is -0.047 (inactive).

For the target KLHL12 isoform 2 (UniProt Q53G59), the log2 fold change was 0.023 (inactive).

Take MARCHF6 (UniProt O60337): the log2 fold change is -0.039 (inactive).

As for KIF18B (UniProt Q86Y91), the log2 fold change is -0.024 (inactive).

Consider MCUB (UniProt Q9NWR8), for which the log2 fold change is 0.044 (inactive).

Take MMS22L (UniProt Q6ZRQ5): the log2 fold change was -0.101 (inactive).

For the target LIMK1 (UniProt P53667), the log2 fold change is 0.049 (inactive).

MCMBP isoform 2 (UniProt Q9BTE3): the log2 fold change was 0.154 (inactive).

As to MAP4K4 isoform 6 (UniProt O95819), the log2 fold change was -0.002 (inactive).

For the target KRAS isoform 2 (UniProt P01116), the log2 fold change is -0.023 (inactive).

As to LY6E (UniProt Q16553), the log2 fold change was -0.026 (inactive).

For the target MAP4 isoform 5 (UniProt P27816), the log2 fold change was -0.089 (inactive).

For LRRIQ1 (UniProt Q96JM4), the log2 fold change is 0.04 (inactive).

In the case of MAP4K4 isoform 3 (UniProt O95819), the log2 fold change was -0.061 (inactive).

Regarding MINDY1 isoform 3 (UniProt Q8N5J2), the log2 fold change is -0.002 (inactive).

MED28 (UniProt Q9H204): the log2 fold change is 0.132 (inactive).

As to MME (UniProt P08473), the log2 fold change was 0.025 (inactive).

For LRRC7 (UniProt Q96NW7), the log2 fold change was -0.048 (inactive).

As for KIF21A (UniProt H0YI78), the log2 fold change was -0.11 (inactive).

Regarding MAPK7 (UniProt Q13164), the log2 fold change is -0.145 (inactive).

On to METTL21A (UniProt Q8WXB1), for which the log2 fold change was 0.004 (inactive).

Compound in the next assay: CS(=O)(=O)N1CCN(Cc2cc3nc(-c4cccc5[nH]ncc45)nc(N4CCOCC4)c3s2)CC1 [pictilisib]
Described as above. A digest of the protocol: as §1
Regarding LEPROT (UniProt O15243), the log2 fold change is 0 (inactive).

As for KRIT1 (UniProt O00522), the log2 fold change was -0.058 (inactive).

As for KLC1 isoform 10 (UniProt Q07866), the log2 fold change was -0.167 (inactive).

Regarding KLHL12 isoform 2 (UniProt Q53G59), the log2 fold change is 0.048 (inactive).

Take KIFC3 isoform 6 (UniProt Q9BVG8): the log2 fold change is -0.127 (inactive).

Regarding MAPK12 (UniProt P53778), the log2 fold change was 0.059 (inactive).

As for MARCHF6 (UniProt O60337), the log2 fold change is 0.09 (inactive).

For the target MCUB (UniProt Q9NWR8), the log2 fold change was 0.088 (inactive).

Regarding MMS22L (UniProt Q6ZRQ5), the log2 fold change was -0.034 (inactive).

Turning to LIMK1 (UniProt P53667), the log2 fold change is -0.087 (inactive).

Consider MCMBP isoform 2 (UniProt Q9BTE3), for which the log2 fold change was -0.179 (inactive).

MAP4K4 isoform 6 (UniProt O95819): the log2 fold change was -0.092 (inactive).

Take MEGF8 (UniProt Q7Z7M0): the log2 fold change is -0.015 (inactive).

As to LY6E (UniProt Q16553), the log2 fold change is 0.071 (inactive).

Consider MAP4 isoform 5 (UniProt P27816), for which the log2 fold change was -0.008 (inactive).

As for MAP4K4 isoform 3 (UniProt O95819), the log2 fold change was -0.049 (inactive).

MINDY1 isoform 3 (UniProt Q8N5J2): the log2 fold change was 0 (inactive).

In the case of MME (UniProt P08473), the log2 fold change is -0.024 (inactive).

Turning to LRRC7 (UniProt Q96NW7), the log2 fold change is 0.041 (inactive).

Regarding KIF21A (UniProt H0YI78), the log2 fold change was 0.052 (inactive).

With METTL21A (UniProt Q8WXB1), the log2 fold change was 0.06 (inactive).

Compound in another assay: C[C@@H](Oc1cc(-c2cnn(C3CCNCC3)c2)cnc1N)c1c(Cl)ccc(F)c1Cl [crizotinib]
The description is as above. An outline of the steps: as §1
On to LGALS3BP (UniProt Q08380), for which the log2 fold change was 0.204 (inactive).

For the target MRPL22 (UniProt Q9NWU5), the log2 fold change is -0.047 (inactive).

On to MAPKAP1 (UniProt Q9BPZ7), for which the log2 fold change is 0.02 (inactive).

For LEPROT (UniProt O15243), the log2 fold change was -0.069 (inactive).

On to KRIT1 (UniProt O00522), for which the log2 fold change was -0.07 (inactive).

As to LRP1 (UniProt Q07954), the log2 fold change was -0.488 (inactive).

Turning to KMT2B (UniProt Q9UMN6), the log2 fold change was 0.073 (inactive).

As to KLHL12 isoform 2 (UniProt Q53G59), the log2 fold change was 0.016 (inactive).

Turning to MAP3K4 isoform 2 (UniProt Q9Y6R4), the log2 fold change is 0.044 (inactive).

KIFC3 isoform 6 (UniProt Q9BVG8): the log2 fold change is -0.21 (inactive).

With LSM11 (UniProt P83369), the log2 fold change is 0.025 (inactive).

Take MRC2 (UniProt Q9UBG0): the log2 fold change was -0.3 (inactive).

Regarding MARCHF6 (UniProt O60337), the log2 fold change was -0.118 (inactive).

With KIF18B (UniProt Q86Y91), the log2 fold change was -0.008 (inactive).

For the target LRRC9 (UniProt Q6ZRR7), the log2 fold change was -0.065 (inactive).

MCUB (UniProt Q9NWR8): the log2 fold change was -0.17 (inactive).

As to MMS22L (UniProt Q6ZRQ5), the log2 fold change is 0.113 (inactive).

Consider LIMK1 (UniProt P53667), for which the log2 fold change was 0.276 (inactive).

Turning to MCMBP isoform 2 (UniProt Q9BTE3), the log2 fold change is 0.14 (inactive).

For KRAS isoform 2 (UniProt P01116), the log2 fold change was -0.016 (inactive).

On to MEGF8 (UniProt Q7Z7M0), for which the log2 fold change is 0.113 (inactive).

As to MAP4 isoform 5 (UniProt P27816), the log2 fold change is -0.034 (inactive).

As for LRRIQ1 (UniProt Q96JM4), the log2 fold change was -0.278 (inactive).

Take MINDY1 isoform 3 (UniProt Q8N5J2): the log2 fold change was -0.045 (inactive).

Take MED28 (UniProt Q9H204): the log2 fold change was 0.021 (inactive).

In the case of MME (UniProt P08473), the log2 fold change is 0.037 (inactive).

In the case of LRRC7 (UniProt Q96NW7), the log2 fold change is 0.065 (inactive).

For MAPK7 (UniProt Q13164), the log2 fold change is 0.246 (inactive).

Regarding METTL21A (UniProt Q8WXB1), the log2 fold change is -0.043 (inactive).

Source of the values: the supplement of paper PMC10849652.
